Results on 40 compounds are retold here after the supplement of paper PMC8975748.

Counter-ions that a name gives are not always drawn.

For the assay, the system named is Saccharomyces cerevisiae BY4741 SeMeCo community. As to the kind of experiment: z-score of subpopulation abundance vs DMSO median, subpopulation auxotrophic for UM; higher = larger share of this subpopulation than in DMSO controls. Particulars: 10 µM; 24 h; SM minimal medium; subpopulation (auxotrophy): UM. As for the experimental part: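 Fluorescent four-plasmid SeMeCo (self-establishing metabolically cooperating S. cerevisiae BY4741 community; plasmids pH-mRuby2, pL-mWasabi, pU-eCFP, pM-TagRFP657) was grown 24 h in minimal SM medium with each Selleck FDA-approved drug at 10 µM in 384-well plates. Cells were fixed and imaged by high-content confocal microscopy. For each auxotrophic subpopulation (and the prototroph), a z-score gives the deviation from the DMSO vehicle-control population median.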
On to `O=[N+]([O-])C(Br)(CO)CO` [Bronopol], for which the “z-score of subpopulation abundance” value was -0.1.

Take `C[C@@H]1CC[C@H]2[C@@H](C)C(=O)O[C@@H]3O[C@@]4(C)CC[C@@H]1[C@]32OO4` [Artemisinin]: the “z-score of subpopulation abundance” value was -0.66.

Consider `COc1ccc2c(c1)[C@]13CCCC[C@@H]1[C@H](C2)N(C)CC3` [Dextromethorphan hydrobromide hydrate], for which the “z-score of subpopulation abundance” value is -0.52.

On to `Cc1cc(O)ccc1Cl` [Chlorocresol], for which the “z-score of subpopulation abundance” value was -0.48.

On to `CN(C)C(=O)Oc1cccc([N+](C)(C)C)c1` [Neostigmine Bromide], for which the “z-score of subpopulation abundance” value is -0.71.

For the compound `O=c1[nH]c2ccccc2n1CCCN1CCC(n2c(=O)[nH]c3cc(Cl)ccc32)CC1` [Domperidone], the “z-score of subpopulation abundance” value was 0.56.

As for `CC[N+](C)(CC)CCOC(=O)C(O)(c1ccccc1)c1ccccc1` [Methylbenactyzine Bromide], the “z-score of subpopulation abundance” value was -0.66.

Regarding `C#C[C@]1(O)C=C[C@H]2[C@@H]3CCC4=CC(=O)CC[C@@H]4[C@H]3CC[C@@]21CC` [Gestodene], the “z-score of subpopulation abundance” value was -1.14.

For `Cn1cc(C2=C(c3cn(C4CCN(Cc5ccccn5)CC4)c4ccccc34)C(=O)NC2=O)c2ccccc21`, the “z-score of subpopulation abundance” value was determined as 0.73.

On to `CC(C)N(CCC(C(N)=O)(c1ccccc1)c1ccccn1)C(C)C` (stereo not given) [Disopyramide], for which the “z-score of subpopulation abundance” value is -0.64.

`CN(C)[C@@H]1C(=O)C(C(N)=O)=C(O)[C@@]2(O)C(=O)C3=C(O)c4c(O)cccc4[C@@](C)(O)[C@H]3[C@H](O)[C@@H]12` [Oxytetracycline Dihydrate]: the “z-score of subpopulation abundance” value was -0.39.

As for `CC(=O)O[C@H]1C[C@@H]2CC[C@@H]3[C@H](CC[C@@]4(C)[C@H]3C[C@H]([N+]3(C)CCCCC3)[C@@H]4OC(C)=O)[C@@]2(C)C[C@@H]1[N+]1(C)CCCCC1` [Pancuronium dibromide], the “z-score of subpopulation abundance” value is -0.06.

Turning to `CN1[C@@H]2C[C@@H](OC(=O)[C@H](CO)c3ccccc3)C[C@H]1[C@@H]1O[C@@H]12` [Scopolamine HBr trihydrate], the “z-score of subpopulation abundance” value is -0.11.

`CCCN1C[C@H](CSC)C[C@@H]2c3cccc4[nH]cc(c34)C[C@H]21` [Pergolide Mesylate]: the “z-score of subpopulation abundance” value is -0.77.

As for `CN[C@@H]1[C@@H](O)[C@@H](O[C@@H]2[C@@H](O)[C@H](O[C@H]3O[C@H](CN)CC[C@H]3N)[C@@H](N)C[C@H]2N)OC[C@]1(C)O.CN[C@@H]1[C@@H](O)[C@@H](O[C@@H]2[C@@H](O)[C@H](O[C@H]3O[C@H]([C@@H](C)N)CC[C@H]3N)[C@@H](N)C[C@H]2N)OC[C@]1(C)O.CN[C@@H]1[C@@H](O)[C@@H](O[C@@H]2[C@@H](O)[C@H](O[C@H]3O[C@H]([C@@H](C)NC)CC[C@H]3N)[C@@H](N)C[C@H]2N)OC[C@]1(C)O` [Gentamicin Sulfate], the “z-score of subpopulation abundance” value is -0.75.

Take `C[C@@H]1O[C@@H](O[C@H]2C[C@@H](O)[C@]3(CO)[C@H]4[C@H](O)C[C@]5(C)[C@@H](C6=CC(=O)OC6)CC[C@]5(O)[C@@H]4CC[C@]3(O)C2)[C@H](O)[C@H](O)[C@H]1O` [Ouabain]: the “z-score of subpopulation abundance” value is 0.06.

Regarding `C[N+]1(C)[C@@H]2C[C@@H](OC(=O)[C@H](CO)c3ccccc3)C[C@H]1[C@@H]1O[C@@H]12` [Methscopolamine], the “z-score of subpopulation abundance” value was 1.32.

Take `Nc1ccncc1` [4-Aminopyridine]: the “z-score of subpopulation abundance” value was -0.05.

On to `CCC1=C[C@H]2CN3CCc4c([nH]c5ccccc45)[C@](C(=O)OC)(C2)[C@H]13` [Catharanthine], for which the “z-score of subpopulation abundance” value was determined as 0.1.

`C=C(C)[C@H]1Cc2c(ccc3c2O[C@@H]2COc4cc(OC)c(OC)cc4[C@@H]2C3=O)O1` [Rotenone (Barbasco)]: the “z-score of subpopulation abundance” value came out at 0.29.

As for `CN(C)[C@@H]1C(=O)C(C(N)=O)=C(O)[C@@]2(O)C(=O)C3=C(O)c4c(O)cccc4[C@@](C)(O)[C@H]3C[C@@H]12` [Tetracycline HCl], the “z-score of subpopulation abundance” value was found to be 0.64.

On to `C[N+](C)(C)CCCCCCCCCC[N+](C)(C)C` [Decamethonium Bromide], for which the “z-score of subpopulation abundance” value was found to be 0.35.

For the compound `CN1[C@@H]2C[C@@H](OC(=O)[C@H](CO)c3ccccc3)C[C@H]1[C@@H]1O[C@@H]12` [Scopolamine HBr], the “z-score of subpopulation abundance” value was -0.95.

In the case of `COc1ccc(C(CN(C)C)C2(O)CCCCC2)cc1` (stereo not given) [Venlafaxine], the “z-score of subpopulation abundance” value amounted to 0.35.

Regarding `COc1ccc(C(CN(C)C)C2(O)CCCCC2)cc1` (stereo not given) [Venlafaxine HCl], the “z-score of subpopulation abundance” value stood at 0.66.

Turning to `CN1c2ccccc2C(NCCCCCCC(=O)O)c2ccc(Cl)cc2S1(=O)=O` (stereo not given) [Tianeptine sodium], the “z-score of subpopulation abundance” value stood at 0.21.

For `CNC1CC(N)C(O)C(OC2OC(CO)C(O)C3OC4(OC(C(N)CO)C(O)C(O)C4O)OC23)C1O` (stereo not given) [Hygromycin B], the “z-score of subpopulation abundance” value worked out at 0.06.

Regarding `NCCc1c[nH]c2ccc(O)cc12` [Serotonin HCl], the “z-score of subpopulation abundance” value was -0.02.

For `CCCCCCCCCCCCCCCC[n+]1ccccc1` [Cetylpyridinium Chloride], the “z-score of subpopulation abundance” value came to 3.46.

On to `CCN(C)C(=O)Oc1cccc([C@H](C)N(C)C)c1` [Rivastigmine], for which the “z-score of subpopulation abundance” value is 0.75.

With `N[C@@H]1C[C@H]1c1ccccc1` [Tranylcypromine (2-PCPA) HCl], the “z-score of subpopulation abundance” value is -0.34.

For the compound `CC(C)=CCOc1c2occc2cc2ccc(=O)oc12` [Imperatorin], the “z-score of subpopulation abundance” value was found to be 0.52.

As to `CC(NC(C)(C)C)C(=O)c1cccc(Cl)c1` (stereo not given) [Amfebutamone (Bupropion) HCl], the “z-score of subpopulation abundance” value was -0.25.

Turning to `CN(C)C(=O)Oc1ccc[n+](C)c1` [Pyridostigmine Bromide], the “z-score of subpopulation abundance” value is 0.25.

Regarding `CC(C)(O)C(Cl)(Cl)Cl` [Chlorobutanol], the “z-score of subpopulation abundance” value worked out at 0.14.

As to `CCN(CC)CCOC(=O)C(O)(c1ccccc1)c1ccccc1` [Benactyzine hydrochloride], the “z-score of subpopulation abundance” value was found to be 0.21.

`C=C[C@H]1CN2CC[C@H]1C[C@H]2[C@H](O)c1ccnc2ccccc12` [Cinchonidine]: the “z-score of subpopulation abundance” value is 0.45.

On to `Cc1cc(C(C#N)c2ccc(Cl)cc2)c(Cl)cc1NC(=O)c1cc(I)cc(I)c1O` (stereo not given) [Closantel], for which the “z-score of subpopulation abundance” value is -0.03.

Consider `C=CN1CCCC1=O.II` [Povidone iodine], for which the “z-score of subpopulation abundance” value was 0.16.

In the case of `C=CCN1C[C@H](C(=O)N(CCCN(C)C)C(=O)NCC)C[C@@H]2c3cccc4[nH]cc(c34)C[C@H]21` [Cabergoline], the “z-score of subpopulation abundance” value was -0.17.
